The structures appear in SMILES notation. Where “and” joins values, the source holds several entries; their conditions need not be identical. Equal values may be shown once. Out of some 300,000 compounds screened, about 37,000 (12%) were called active. No stated cut-off is given here; in the data, active means max response mostly above about 13% (no sharp cut-off); inactive means mostly below about 14%. Many of the other results were omitted from the sample, so actives are more common in it than they were. A structure can be active in one record and inactive in another.

The assay is described as follows: Cycloheximide Counterscreen for Small Molecule Inhibitors of Shiga Toxin. Further: read at 38.3 µM for the half of the compounds with a filed dose; 0% is about no effect. The conditions noted are these: cell reporter, cycloheximide protein synthesis inhibition counterscreen; stronger effect = higher value. Background: Counterscreens check selectivity or assay interference.
For the compound `N/C(=N\OC(=O)CC1CCCCC1)c1ccccc1`, the max response was 40.4% (active). For `Cc1ccc(NS(=O)(=O)c2ccc3c(c2)n(C)c(=O)c(=O)n3C)c(C)c1` the value was 1.12% (inactive).

As to `CCC(C(=O)NCCC(C)C)N(Cc1ccccc1Cl)C(=O)c1snc(C(N)=O)c1N` (centres undefined), the max response is -2.42% (inactive). The same measure for `COc1ccc(N(C(=O)CNC(=O)c2ccco2)C(C(=O)NCC2CCCO2)c2ccccc2)cc1Cl` (centres undefined): -3.36% (inactive); for `COc1cc(/C=N/NC(=S)Nc2cccnc2)cc(OC)c1O`: 14% (inactive). The same measure for `CC(=O)c1cccc(S(=O)(=O)N2CCC(n3nnc4cc(F)ccc43)CC2)c1`: -0.975% (inactive); for `COc1ccc(N2CCN(C(=O)c3cn(C)c4ccc(S(=O)(=O)N5CCOCC5)cc4c3=O)CC2)cc1`: 0.725% (inactive). The same measure for `CCN(CC)C(=O)Oc1ccc(OC(=O)N(CC)CC)cc1`: 19% (inactive); for `COc1ccc(OC)c(NC(=O)c2sc3nc(C)cc(C)c3c2N)c1`: 1.77% (inactive). As for `Cc1c(NC(=O)c2c([N+](=O)[O-])cnn2C)c(=O)n(-c2ccccc2)n1C`, the max response is -6.14% (inactive). The same measure for `Nc1ccc(S(=O)(=O)Nc2nccc(/C=C/c3ccc(Br)s3)n2)cc1`: 0.595% (inactive); for `COc1cccc(CNC(=O)C2CCCN(c3ncnc4c3nc3n4CCCCC3)C2)c1` (centres undefined): -1.2% (inactive); for `COCCNC(=O)C(c1ccc(C)cc1)N(C(=O)CCC(=O)Nc1ccccn1)c1cccc(C)c1` (centres undefined): -1.18% (inactive). For `Cc1ccsc1C(=O)N/N=C/c1ccc([N+](=O)[O-])cc1` the value was 55% (active); for `CCN(c1ccccc1)S(=O)(=O)c1cc2c(cc1C)n(C)c(=O)c(=O)n2C`, 1.1% (inactive); for `CCc1nonc1NC(=O)c1oc2ccc(Cl)cc2c1C`, -1.57% (inactive). The same measure for `N#Cc1cccc(NC(=O)COC(=O)c2ccccc2C(=O)c2ccc(Cl)c([N+](=O)[O-])c2)c1`: 3.74% (inactive); for `COC(=O)Nc1nc2ccc(Sc3ccccc3)cc2[nH]1`: 27.6% (active). With `CC(C(=O)NCC1CCCCC1)N(C)Cc1cccc(Cl)c1` (centres undefined), the max response is -4.34% (inactive). For `Cc1cc(Cl)ccc1OCCCC(=O)NCc1ccncc1` the value was 2.81% (inactive); for `O=C(NC(=S)N1CCc2ccccc21)c1ccco1`, 8.62% (inactive). The same measure for `O=C(c1cc(-c2ccc(O)cc2)on1)N1CCOCC1`: 27.7% (active). For `COc1ccccc1NC(=O)C1CCCN(c2cc(C)nc3ncnn23)C1` (centres undefined) the value was -3.74% (inactive); for `O=C(CN1C(=O)COc2ccccc21)Nc1ccc(F)cc1`, 44.7% (active); for `CCOC(=O)c1cccc(NC(=O)C2CCN(c3ncnc4c3nc3n4CCCCC3)CC2)c1`, -6.95% (inactive). Regarding `COc1cc(C2OC(c3cc(OC)c(OC)c(OC)c3)C(C)C2C)cc(OC)c1OC` (centres undefined), the max response was 8.36% (inactive). The same measure for `CCN(CC)C(=O)CSc1nnc(-c2ccc(S(=O)(=O)NCc3ccccc3Cl)cc2)o1`: -0.581% (inactive); for `CC(C)(C)NC(=O)c1ccc(Cn2cc(C(F)(F)F)ccc2=O)cc1`: -2.26% (inactive). For `COc1ccc(NC(=O)CN(C)C(=O)CNC(=O)C2CCCCC2)cc1` the value was 4.44% (inactive); for `O=C(CNC(=O)c1cc2c(s1)CCC2)Nc1ccccc1Br`, 28.4% (active). `CC(C)C(C(=O)NCc1ccco1)N(CC1CCCO1)C(=O)CNS(=O)(=O)c1ccc(F)cc1` (centres undefined): the max response is -6.69% (inactive). As for `Cc1csc(NC(=O)Nc2ccccc2[N+](=O)[O-])n1`, the max response was 40.4% (active). On to `CCCc1cc(=O)oc2c(C)c(OC(C)C(=O)NCC(O)c3ccccc3)ccc12` (centres undefined), for which the max response is -2.74% (inactive). The same measure for `O=C(OCc1ccc(-c2ccccc2)cc1)c1cccc(O)c1`: 57.7% (active); for `O=C(/C=C/c1ccc(Cl)cc1)Nc1ccc(Br)cn1`: 14.3% (inactive); for `CCc1nc2ccccc2c(C(=O)OC2CCCCC2=O)c1C` (centres undefined): 8.91% (inactive). For `Cc1cccc(C)c1NC(=O)CNC(=O)Cc1ccc(Br)cc1` the value was -2.02% (inactive). Take `Cc1cccc(C(=O)N2CCCC(Nc3ccc(C(C)C)cc3)C2)n1` (centres undefined): the max response was 17.8% (inactive).

As for `CCOc1ccc(/C=N\NC(=O)c2c(C)nc3cc(C)ccn23)cc1`, the max response is 0.972% (inactive). In the case of `CC(NC(=O)c1cc(-c2ccccc2)on1)c1ccccc1` (centres undefined), the max response was 3.69% (inactive). The same measure for `O=C(Oc1ccc2c(c1)CCC2)N1CCOCC1`: 53.5% (active).

Take `C=CCNC(=O)c1ccccc1SCc1c(C)noc1C`: the max response is -1.93% (inactive).

For `Cc1cccc(C(=O)NNC(=O)c2cccc([N+](=O)[O-])c2)c1`, the max response is 0.787% (inactive). As to `COC(=O)c1ccc(NC(=O)c2cc(Cl)ccc2OC)cc1`, the max response was 0.237% (inactive). For `CCO[C@H]1OC(C(=O)Nc2ccccc2)=C[C@@H](C2CC2)[C@@H]1CCCO` the value was -1.4% (inactive); for `O=C(COc1ccccc1[N+](=O)[O-])NC1CC1`, 1.49% (inactive); for `O=C(NCC1CC1)C1(C(F)(F)F)C/C(=C\CCO)CCCO1` (centres undefined), -3.88% (inactive).

Consider `COc1cccc(CNS(=O)(=O)c2ccc3c(c2)CC(C)N3C(C)=O)c1` (centres undefined), for which the max response was 4.58% (inactive). For `FC(F)(F)Oc1ccc(NC(=S)NCc2ccccc2)cc1` the value was 1.72% (inactive).

`Cc1ccc(C(=O)OC(C)CN2CCOCC2)cc1` (centres undefined): the max response was 16.8% (inactive). The same measure for `CCCc1nc2scc(-c3ccc(C)cc3)c2c(=O)n1N`: 25.8% (inactive); for `COc1ccc([N+](=O)[O-])cc1N(CC(=O)Nc1ccccc1C(=O)N1CCOCC1)S(C)(=O)=O`: -2.31% (inactive); for `Cc1ccc2nc(-c3cccc(Br)c3)cc(C(=O)Nn3cnnc3)c2c1`: 7.61% (inactive).

As for `O=C(CSc1nnc(-c2ccccc2)o1)N1CCOCC1`, the max response is -2.26% (inactive). As to `COC(=O)c1sccc1NC(=O)c1ccc(Cl)cc1`, the max response is -0.926% (inactive). On to `CCOC(=O)C1(CCOC)CCN(Cc2cc3ccccc3s2)CC1`, for which the max response was -0.534% (inactive). The same measure for `COc1cccc(C(=O)NNC(=O)c2ccccc2Br)c1`: -3.22% (inactive); for `Cc1cc(C)nc(SCC(=O)c2ccc(Cl)cc2)n1`: 2.56% (inactive); for `COc1cccc(-c2cc3nc4c(c(N5CCC6(CC5)OCCO6)n3n2)CCCC4)c1`: 24.2% (active). The same measure for `Cc1ccccc1CCNC(=O)C1CCC(=O)N(Cc2ccc(Cl)cc2)C1` (centres undefined): 6.9% (inactive); for `COc1ccc(C2/C=C\CN(S(=O)(=O)c3cccs3)CC(=O)N2Cc2ccc(F)cc2)cc1` (centres undefined): 8.73% (inactive) and 13.8% (active); for `COc1ccc(N2CCN(C(=O)CSc3ncnc4c3cnn4-c3ccc(OC)cc3)CC2)cc1`: -1.01% (inactive). Turning to `COc1ccc(-c2noc(CN(C)S(=O)(=O)c3ccc(C)cc3)n2)cc1`, the max response was -2.54% (inactive).

As to `Cc1cc(-c2csc(N)n2)c(C)n1-c1ccccc1`, the max response is 28.2% (inactive). For `Cc1cccc(C)c1NC(=O)COC(=O)c1ccccc1O` the value was -0.421% (inactive); for `CCOc1cc(-c2cc(-c3ccc(NC(C)=O)cc3)nc(N)c2C#N)ccc1O`, -3.59% (inactive); for `Cc1oc2cc3oc(=O)ccc3cc2c1C`, 25.5% (active). Consider `Cc1cc(N/N=C/c2ccccc2F)c2ccccc2n1`, for which the max response is -1.58% (inactive). For `C=CCN(C(=O)c1cc(C)cc(C)c1)C1(C(=O)Nc2ccccc2)CCN(C(C)C)CC1` the value was 7.82% (inactive); for `CC(NCc1cccs1)C(=O)Nc1cc(Cl)cc(Cl)c1` (centres undefined), -2.66% (inactive). Regarding `C=CCc1c(C)nc2cc(-c3ccccc3)[nH]n2c1=O`, the max response is 37% (active). In the case of `COc1ccc(C[C@H](C(=O)O)N2C(=O)c3ccc(C(=O)O)cc3C2=O)cc1`, the max response was -3.3% (inactive). For `CCCNC(=O)N1CCC(c2ccc3c(c2)OCO3)CC1` the value was -1.8% (inactive). The same measure for `CCOc1ccccc1Nc1nnc(SCc2ccc(C(=O)OC)o2)s1`: -4.31% (inactive); for `Cc1ccc(OCc2cc(C(=O)N(C)CCc3ccccc3)no2)cc1C`: 62.4% (active). The same measure for `O=C(NCc1cccs1)c1cc(-c2ccccn2)nc2ccc(Br)cc12`: -5.76% (inactive).

As for `NC(=O)c1c(NC(=O)c2ccccc2)sc2c1CCCC2`, the max response is 31.6% (active). For `COC(=O)c1ccc(NC(=O)c2cc3c(CO)cnc(C)c3oc2=Nc2cccc(C(N)=O)c2)cc1` the value was -3.69% (inactive). For `Cc1ccc(/C=N/NC(=O)CN2CCN(Cc3ccccc3)CC2)s1` the value was 8.96% (inactive); for `Oc1ccc(N=Cc2c(O)ccc3ccccc23)cc1`, 4.29% (inactive); for `C(=N\Nc1ccc2ccccc2n1)/c1ccc2c(c1)OCO2`, -3.9% (inactive). For `O=C(c1ccccc1)c1ccc(OC(=O)N2CCCC2)cc1` the value was 37.5% (active); for `COc1cc(NC(=O)C2=CC(c3ccco3)=NS(=O)(=O)N2C)cc(OC)c1OC`, 2.06% (inactive). As to `COCC(C)n1c(C)cc(C(=O)COc2ccc(C)nc2[N+](=O)[O-])c1C` (centres undefined), the max response is 8.12% (inactive).

As for `O=C(NCc1ccccn1)c1cc2ccccc2oc1=O`, the max response is 36% (active). The same measure for `Cc1ccc(C(=O)N(CN2CCCC2=O)c2ccc(F)cc2)cc1`: 11.4% (active); for `O=C(CNC(=O)COc1ccccc1)NCCc1ccccn1`: 5.88% (inactive).

Regarding `Cc1ccccc1OCc1nnc(SCC(=O)N2c3ccccc3Sc3ccc(Cl)cc32)o1`, the max response is -2.04% (inactive). For `COc1cccc(NC(=O)CCNS(=O)(=O)c2ccc3c(c2)oc(=O)n3C)c1` the value was 0.768% (inactive).

`CCOc1ccc2nc(/N=C/c3nc(-c4ccccc4)oc3O)sc2c1`: the max response was -1.31% (inactive). For `Cc1ccc(C(=O)Nc2cccc3ncccc23)cc1[N+](=O)[O-]` the value was 9.95% (inactive); for `COc1ccc(C(=O)NC2(C(F)(F)F)NC(=O)N(CCCc3ccccc3)C2=O)c(OC)c1OC` (centres undefined), 10.5% (inactive). The same measure for `Cc1ccc(-c2nc(-c3ccncc3)no2)c(C)c1`: 43.8% (active); for `C=CCNC(=O)c1ccccc1NC(=O)c1ccc(Cl)c(S(=O)(=O)Nc2cccc(C)c2C)c1`: 1.27% (inactive).

Source of the values: PubChem BioAssay AID2314 (National Center for Advancing Translational Sciences (NCATS), 2010).
